Reference: the supplement of paper PMC11732987, “Enantioselective OTUD7B fragment discovery through chemoproteomics screening and high-throughput optimisation” (Communications Chemistry, 2025)

Key:
Test in all cases: log2 ratio of Biotin-Ahx-Ub-VS probe labelling (fragment/DMSO); higher = less target engagement (more negative = stronger competition), active = hit call of the paper (q ≤ 0.05, log2 ratio ≤ -1)
Settings in all cases: compound concentration: 200 uM; treatment time: 3 h
USP19 = target: T1, USP19 (UniProt O94966)
T1 sequence (whole entry): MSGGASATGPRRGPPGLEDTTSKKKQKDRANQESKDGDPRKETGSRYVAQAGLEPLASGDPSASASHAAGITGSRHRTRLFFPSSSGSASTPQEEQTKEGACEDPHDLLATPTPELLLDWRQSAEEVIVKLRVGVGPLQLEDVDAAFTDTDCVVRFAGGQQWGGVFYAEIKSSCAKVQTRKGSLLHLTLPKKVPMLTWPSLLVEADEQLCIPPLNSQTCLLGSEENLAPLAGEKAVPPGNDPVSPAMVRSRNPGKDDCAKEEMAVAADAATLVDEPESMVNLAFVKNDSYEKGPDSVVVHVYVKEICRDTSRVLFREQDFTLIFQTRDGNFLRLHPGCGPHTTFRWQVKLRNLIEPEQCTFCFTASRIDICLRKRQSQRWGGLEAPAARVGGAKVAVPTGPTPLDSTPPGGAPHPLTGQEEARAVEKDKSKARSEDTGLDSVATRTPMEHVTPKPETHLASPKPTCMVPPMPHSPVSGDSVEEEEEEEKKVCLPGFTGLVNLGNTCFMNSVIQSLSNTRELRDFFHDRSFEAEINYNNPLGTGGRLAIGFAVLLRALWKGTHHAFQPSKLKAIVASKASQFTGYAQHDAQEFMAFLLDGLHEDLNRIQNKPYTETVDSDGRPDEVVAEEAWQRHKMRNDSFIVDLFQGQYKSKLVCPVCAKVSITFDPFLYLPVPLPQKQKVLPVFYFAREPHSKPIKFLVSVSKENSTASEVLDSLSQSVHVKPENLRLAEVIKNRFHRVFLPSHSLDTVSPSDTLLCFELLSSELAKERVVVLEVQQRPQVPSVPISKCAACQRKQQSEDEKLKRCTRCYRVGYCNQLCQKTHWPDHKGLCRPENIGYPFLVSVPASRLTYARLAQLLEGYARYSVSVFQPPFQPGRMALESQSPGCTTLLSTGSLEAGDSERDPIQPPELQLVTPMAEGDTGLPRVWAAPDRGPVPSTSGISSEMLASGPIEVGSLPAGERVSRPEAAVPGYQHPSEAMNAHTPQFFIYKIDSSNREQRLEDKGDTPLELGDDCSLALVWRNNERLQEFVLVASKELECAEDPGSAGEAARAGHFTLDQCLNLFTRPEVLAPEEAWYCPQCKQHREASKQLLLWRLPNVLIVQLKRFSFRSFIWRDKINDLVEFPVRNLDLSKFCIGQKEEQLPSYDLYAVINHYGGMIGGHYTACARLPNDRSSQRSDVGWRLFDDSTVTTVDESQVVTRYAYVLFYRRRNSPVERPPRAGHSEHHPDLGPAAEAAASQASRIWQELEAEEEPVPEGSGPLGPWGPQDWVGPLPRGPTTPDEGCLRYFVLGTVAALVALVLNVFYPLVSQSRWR
Method in brief: (§1)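 HEK293T lysate (495 µg per sample, in Tris/CHAPS/IGEPAL buffer with protease inhibitors) was exposed in triplicate for 3 h to fragment at 200 µM or to vehicle, then to Biotin-Ahx-Ub-VS at 0.5 µM final for 1 h. Labelled DUBs were enriched on NeutrAvidin, digested with LysC and trypsin, and analysed by diaPASEF LC-MS/MS. Spectronaut label-free quantities were normalised to the global median, and values are average log2 ratios of fragment over vehicle from an unpaired t-test. Only proteins with ≥2 unique peptides were used.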

USP22 = target: T2, USP22 (UniProt Q9UPT9)
T2 sequence (whole entry): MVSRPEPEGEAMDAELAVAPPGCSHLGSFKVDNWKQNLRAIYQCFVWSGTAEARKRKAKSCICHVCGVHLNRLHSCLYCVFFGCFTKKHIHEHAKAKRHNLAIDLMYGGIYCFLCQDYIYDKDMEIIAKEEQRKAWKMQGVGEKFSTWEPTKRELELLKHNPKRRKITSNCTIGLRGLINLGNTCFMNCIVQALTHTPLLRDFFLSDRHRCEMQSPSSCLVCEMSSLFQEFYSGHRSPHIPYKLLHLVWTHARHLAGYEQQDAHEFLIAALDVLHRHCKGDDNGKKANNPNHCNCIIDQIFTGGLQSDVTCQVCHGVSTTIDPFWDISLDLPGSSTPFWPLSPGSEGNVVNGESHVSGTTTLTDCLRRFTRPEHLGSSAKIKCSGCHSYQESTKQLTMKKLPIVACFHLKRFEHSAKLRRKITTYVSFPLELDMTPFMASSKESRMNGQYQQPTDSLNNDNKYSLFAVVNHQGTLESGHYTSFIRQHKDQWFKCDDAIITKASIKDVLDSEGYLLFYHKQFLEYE
Method in brief: as §1

USP24 = USP24 (UniProt Q9UPU5)
Method in brief: as §1

USP25 = target: T3, USP25 (UniProt Q9UHP3)
T3 sequence (whole entry): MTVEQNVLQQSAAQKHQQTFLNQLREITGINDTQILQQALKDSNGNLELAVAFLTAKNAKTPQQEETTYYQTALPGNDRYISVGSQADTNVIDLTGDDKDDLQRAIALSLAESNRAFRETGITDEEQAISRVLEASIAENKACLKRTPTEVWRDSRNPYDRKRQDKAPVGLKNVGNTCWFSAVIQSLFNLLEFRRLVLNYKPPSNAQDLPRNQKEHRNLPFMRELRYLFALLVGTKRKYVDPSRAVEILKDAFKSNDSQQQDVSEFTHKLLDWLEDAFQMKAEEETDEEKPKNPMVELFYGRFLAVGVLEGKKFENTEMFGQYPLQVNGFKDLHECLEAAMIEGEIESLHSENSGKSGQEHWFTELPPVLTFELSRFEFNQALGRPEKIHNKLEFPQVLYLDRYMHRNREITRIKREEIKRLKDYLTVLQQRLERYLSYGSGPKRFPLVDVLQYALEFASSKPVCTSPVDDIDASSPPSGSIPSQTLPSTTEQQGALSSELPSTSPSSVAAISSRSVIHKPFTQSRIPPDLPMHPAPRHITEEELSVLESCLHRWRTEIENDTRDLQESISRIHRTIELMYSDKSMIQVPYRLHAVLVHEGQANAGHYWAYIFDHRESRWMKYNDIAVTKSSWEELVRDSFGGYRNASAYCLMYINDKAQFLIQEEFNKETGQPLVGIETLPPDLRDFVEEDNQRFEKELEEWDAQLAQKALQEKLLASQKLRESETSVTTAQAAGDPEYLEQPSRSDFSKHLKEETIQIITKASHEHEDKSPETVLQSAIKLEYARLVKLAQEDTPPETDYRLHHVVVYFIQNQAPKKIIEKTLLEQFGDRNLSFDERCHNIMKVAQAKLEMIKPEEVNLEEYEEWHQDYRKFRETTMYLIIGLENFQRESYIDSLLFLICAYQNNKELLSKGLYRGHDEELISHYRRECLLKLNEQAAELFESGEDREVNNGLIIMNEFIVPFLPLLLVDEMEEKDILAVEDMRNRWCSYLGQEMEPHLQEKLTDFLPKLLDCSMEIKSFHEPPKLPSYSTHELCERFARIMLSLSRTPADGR
Method in brief: as §1

USP28 = target: T4, USP28 (UniProt Q96RU2)
T4 sequence (whole entry): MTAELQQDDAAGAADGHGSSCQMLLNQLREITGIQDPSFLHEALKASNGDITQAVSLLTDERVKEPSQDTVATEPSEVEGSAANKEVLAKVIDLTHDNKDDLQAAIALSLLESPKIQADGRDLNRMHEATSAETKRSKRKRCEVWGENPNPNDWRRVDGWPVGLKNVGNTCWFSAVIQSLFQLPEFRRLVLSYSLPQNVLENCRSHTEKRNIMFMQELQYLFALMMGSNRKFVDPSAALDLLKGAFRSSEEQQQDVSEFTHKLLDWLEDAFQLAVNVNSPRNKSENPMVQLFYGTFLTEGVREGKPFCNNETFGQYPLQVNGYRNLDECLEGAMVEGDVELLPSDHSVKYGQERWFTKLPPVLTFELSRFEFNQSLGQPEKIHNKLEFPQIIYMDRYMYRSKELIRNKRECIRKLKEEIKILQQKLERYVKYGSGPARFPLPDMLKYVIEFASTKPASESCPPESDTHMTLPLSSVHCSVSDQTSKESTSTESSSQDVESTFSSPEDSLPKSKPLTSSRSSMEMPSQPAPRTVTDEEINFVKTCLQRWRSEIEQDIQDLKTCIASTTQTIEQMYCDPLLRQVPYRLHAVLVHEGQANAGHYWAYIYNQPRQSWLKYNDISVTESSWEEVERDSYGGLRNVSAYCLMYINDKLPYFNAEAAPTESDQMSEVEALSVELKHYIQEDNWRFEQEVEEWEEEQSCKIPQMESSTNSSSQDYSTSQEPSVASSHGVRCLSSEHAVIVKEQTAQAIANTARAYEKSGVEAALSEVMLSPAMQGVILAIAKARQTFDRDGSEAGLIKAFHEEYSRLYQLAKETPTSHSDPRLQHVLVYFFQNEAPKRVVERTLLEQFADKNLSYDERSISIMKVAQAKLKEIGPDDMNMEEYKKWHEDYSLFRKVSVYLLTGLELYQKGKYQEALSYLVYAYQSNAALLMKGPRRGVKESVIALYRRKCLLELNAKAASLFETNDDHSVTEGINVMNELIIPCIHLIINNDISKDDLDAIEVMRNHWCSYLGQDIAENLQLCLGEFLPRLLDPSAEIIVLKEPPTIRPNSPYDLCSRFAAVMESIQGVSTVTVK
Method in brief: as §1

Measured: log2 ratio of Biotin-Ahx-Ub-VS probe labelling

Sequence of USP24 (Q9UPU5 whole entry): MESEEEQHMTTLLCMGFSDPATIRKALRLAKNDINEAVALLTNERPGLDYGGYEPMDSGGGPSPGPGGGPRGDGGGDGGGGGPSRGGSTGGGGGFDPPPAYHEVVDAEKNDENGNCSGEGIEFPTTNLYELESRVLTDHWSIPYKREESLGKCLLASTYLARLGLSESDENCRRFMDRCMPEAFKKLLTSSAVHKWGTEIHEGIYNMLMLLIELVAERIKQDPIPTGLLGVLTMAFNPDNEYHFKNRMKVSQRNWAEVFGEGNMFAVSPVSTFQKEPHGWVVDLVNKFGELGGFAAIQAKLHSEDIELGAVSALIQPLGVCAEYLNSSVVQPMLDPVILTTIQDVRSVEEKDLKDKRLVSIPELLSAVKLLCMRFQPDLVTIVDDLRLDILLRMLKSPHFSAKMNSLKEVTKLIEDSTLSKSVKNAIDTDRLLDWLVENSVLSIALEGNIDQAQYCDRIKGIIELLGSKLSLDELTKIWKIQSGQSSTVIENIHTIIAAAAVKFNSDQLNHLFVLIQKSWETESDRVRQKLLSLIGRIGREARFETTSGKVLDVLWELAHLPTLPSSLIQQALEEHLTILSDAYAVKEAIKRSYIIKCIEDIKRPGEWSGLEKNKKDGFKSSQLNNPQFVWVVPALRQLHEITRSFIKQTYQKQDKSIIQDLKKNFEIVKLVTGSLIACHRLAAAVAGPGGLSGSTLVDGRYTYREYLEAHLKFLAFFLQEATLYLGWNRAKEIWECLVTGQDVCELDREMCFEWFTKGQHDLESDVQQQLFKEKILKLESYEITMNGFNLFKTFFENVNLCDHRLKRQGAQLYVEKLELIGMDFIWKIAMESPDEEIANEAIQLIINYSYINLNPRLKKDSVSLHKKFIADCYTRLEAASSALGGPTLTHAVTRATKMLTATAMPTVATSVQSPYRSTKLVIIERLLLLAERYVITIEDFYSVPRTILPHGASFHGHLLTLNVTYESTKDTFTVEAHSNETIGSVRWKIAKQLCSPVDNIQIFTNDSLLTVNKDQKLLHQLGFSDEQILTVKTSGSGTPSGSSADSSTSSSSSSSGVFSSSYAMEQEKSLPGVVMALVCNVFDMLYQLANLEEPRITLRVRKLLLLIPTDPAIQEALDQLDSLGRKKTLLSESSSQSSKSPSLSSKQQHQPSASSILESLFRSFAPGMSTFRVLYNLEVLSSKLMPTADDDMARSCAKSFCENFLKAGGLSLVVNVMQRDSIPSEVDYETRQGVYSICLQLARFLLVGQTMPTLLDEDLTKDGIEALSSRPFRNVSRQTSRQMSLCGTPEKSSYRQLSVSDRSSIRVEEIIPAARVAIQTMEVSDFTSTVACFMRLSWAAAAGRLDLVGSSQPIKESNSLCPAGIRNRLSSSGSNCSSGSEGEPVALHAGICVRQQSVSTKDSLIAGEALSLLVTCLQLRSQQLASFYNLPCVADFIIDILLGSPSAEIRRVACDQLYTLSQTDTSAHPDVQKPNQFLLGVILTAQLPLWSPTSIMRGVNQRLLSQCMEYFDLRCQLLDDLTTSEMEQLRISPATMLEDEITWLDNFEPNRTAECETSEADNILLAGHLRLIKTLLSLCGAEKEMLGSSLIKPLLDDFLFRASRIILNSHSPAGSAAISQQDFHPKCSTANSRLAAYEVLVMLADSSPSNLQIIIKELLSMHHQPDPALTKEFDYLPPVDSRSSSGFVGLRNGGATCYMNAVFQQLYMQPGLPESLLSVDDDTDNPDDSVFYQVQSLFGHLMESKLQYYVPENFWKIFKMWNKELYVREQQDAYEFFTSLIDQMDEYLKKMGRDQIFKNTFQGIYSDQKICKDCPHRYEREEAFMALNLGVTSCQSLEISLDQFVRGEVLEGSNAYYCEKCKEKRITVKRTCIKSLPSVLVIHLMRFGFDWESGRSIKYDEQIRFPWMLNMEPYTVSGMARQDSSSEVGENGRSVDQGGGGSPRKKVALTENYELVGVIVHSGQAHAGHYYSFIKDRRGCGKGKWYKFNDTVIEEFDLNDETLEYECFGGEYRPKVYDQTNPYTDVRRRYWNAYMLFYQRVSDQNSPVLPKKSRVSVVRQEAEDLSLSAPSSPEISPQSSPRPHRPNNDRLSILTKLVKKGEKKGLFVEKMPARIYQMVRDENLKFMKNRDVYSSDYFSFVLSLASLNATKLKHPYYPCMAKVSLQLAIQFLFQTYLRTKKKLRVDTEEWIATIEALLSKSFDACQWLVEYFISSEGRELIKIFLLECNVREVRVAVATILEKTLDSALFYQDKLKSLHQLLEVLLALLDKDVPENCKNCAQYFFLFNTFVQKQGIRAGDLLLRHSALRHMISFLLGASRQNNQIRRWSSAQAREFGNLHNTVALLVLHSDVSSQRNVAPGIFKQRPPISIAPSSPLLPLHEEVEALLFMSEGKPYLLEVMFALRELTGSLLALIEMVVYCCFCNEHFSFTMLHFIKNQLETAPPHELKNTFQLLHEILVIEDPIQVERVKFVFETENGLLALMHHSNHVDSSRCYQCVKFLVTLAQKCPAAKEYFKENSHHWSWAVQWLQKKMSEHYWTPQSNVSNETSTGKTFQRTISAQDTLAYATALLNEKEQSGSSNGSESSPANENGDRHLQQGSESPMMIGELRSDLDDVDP

CC1(NC(=O)CCl)CCS(=O)(=O)C1 (stereo not given)
inactive: USP19 -0.59 | USP22 -0.238 | USP24 -0.659 | USP25 -0.695 | USP28 -0.835
